Measurements from PubChem BioAssay (NCI).
This is part of a sample that, as a whole, favours compounds with a hit. Of some 83,000 tested, about 20% had one in any assay.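 Values shown are percent growth following 48 h exposure of cells in 96-well plates to a single concentration of compound; below 10 was considered active.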 Values without a mark were called inactive. Active and inactive are the calls of the source.

Experiments:
Assay in all cases: NCI-60 one-dose screen, 48 h (100 = growth as untreated, 0 = no growth, -100 = all killed)
Details in all cases: 10 µM unless noted
HT29 colon = system: HT29 colon
SNB-75 CNS = system: SNB-75 CNS
SNB-19 CNS = system: SNB-19 CNS
U251 CNS = system: U251 CNS
PC-3 prostate = system: PC-3 prostate
SK-MEL-5 melanoma = system: SK-MEL-5 melanoma
UACC-62 melanoma = system: UACC-62 melanoma
LOX IMVI melanoma = system: LOX IMVI melanoma
SK-MEL-28 melanoma = system: SK-MEL-28 melanoma
SK-MEL-2 melanoma = system: SK-MEL-2 melanoma
EKVX NSCLC = system: EKVX NSCLC
SN12C renal = system: SN12C renal
UO-31 renal = system: UO-31 renal
TK-10 renal = system: TK-10 renal
ACHN renal = system: ACHN renal
CAKI-1 renal = system: CAKI-1 renal
A498 renal = system: A498 renal
CCRF-CEM leukemia = system: CCRF-CEM leukemia
MOLT-4 leukemia = system: MOLT-4 leukemia

Q: With `COc1ccc(N=C2NN=C(c3c[nH]c4ccccc34)CS2)cc1OC` as the compound, how does the growth (HT29 colon) read?
A: Its growth is 25.3%.

Q: What about the growth (SNB-75 CNS) of the same compound?
A: The growth was 42.2%.

Q: And the growth (SNB-19 CNS)?
A: Its growth is 51.8%.

Q: What about the growth (U251 CNS) of the same compound?
A: The growth was 44.8%.

Q: And the growth (PC-3 prostate)?
A: The growth was -41.3% (active).

Q: And the growth (SK-MEL-5 melanoma)?
A: The growth was 51.9%.

Q: What about the growth (UACC-62 melanoma) of the same compound?
A: The growth was 35.6%.

Q: And the growth (LOX IMVI melanoma)?
A: The growth was 45.1%.

Q: And the growth (SK-MEL-28 melanoma)?
A: Its growth is 63.7%.

Q: What about the growth (SK-MEL-2 melanoma) of the same compound?
A: The growth was 19.1%.

Q: What about the growth (EKVX NSCLC) of the same compound?
A: The growth was 63.3%.

Q: What about the growth (SN12C renal) of the same compound?
A: Its growth is 70.7%.

Q: And the growth (UO-31 renal)?
A: Its growth is 35.9%.

Q: And the growth (TK-10 renal)?
A: The growth was 96%.

Q: What about the growth (ACHN renal) of the same compound?
A: Its growth is 62.8%.

Q: What about the growth (CAKI-1 renal) of the same compound?
A: The growth was 63.8%.

Q: And the growth (A498 renal)?
A: The growth was 62.5%.

Q: What about the growth (CCRF-CEM leukemia) of the same compound?
A: The growth was 39.5%.

Q: What about the growth (MOLT-4 leukemia) of the same compound?
A: The growth was 39.9%.

Q: What does the source list for `Cc1ccc2cnc(N)c(C#Cc3cc(C(=O)Nc4ccc(CN5CCN(C)CC5)c(C(F)(F)F)c4)cnc3C)c2c1`?
A: growth (HT29 colon): -62.7% (active); growth (SNB-75 CNS): -17.1% (active); growth (SNB-19 CNS): 17.4%; growth (U251 CNS): -80.7% (active); growth (PC-3 prostate): -86.9% (active); growth (SK-MEL-5 melanoma): 26.8%; growth (UACC-62 melanoma): 7.26% (active); growth (LOX IMVI melanoma): -71% (active); growth (SK-MEL-28 melanoma): -84.9% (active); growth (SK-MEL-2 melanoma): 6.23% (active); growth (EKVX NSCLC): 12.6%; growth (SN12C renal): 2.6% (active); growth (UO-31 renal): -82% (active); growth (TK-10 renal): 39.7%; growth (ACHN renal): -100% (active); growth (CAKI-1 renal): -35.7% (active); growth (CCRF-CEM leukemia): -34.8% (active); growth (MOLT-4 leukemia): -5.68% (active)

Q: `Nc1ncnc2c1N=C(c1ccc(Cl)cc1)CC(c1cccc(Nc3ccnc4cc(Cl)ccc34)c1)N2` (centres undefined) was tested. Which growth (HT29 colon) did it give?
A: Its growth is 36.3%.

Q: What about the growth (SNB-75 CNS) of the same compound?
A: Its growth is 60.4%.

Q: What about the growth (SNB-19 CNS) of the same compound?
A: Its growth is 79.6%.

Q: What about the growth (U251 CNS) of the same compound?
A: Its growth is 50%.

Q: And the growth (SK-MEL-5 melanoma)?
A: Its growth is 61.9%.

Q: And the growth (UACC-62 melanoma)?
A: The growth was 81.2%.

Q: What about the growth (LOX IMVI melanoma) of the same compound?
A: The growth was 45.5%.

Q: And the growth (SK-MEL-28 melanoma)?
A: Its growth is 86.8%.

Q: What about the growth (SK-MEL-2 melanoma) of the same compound?
A: Its growth is 76.6%.

Q: What about the growth (EKVX NSCLC) of the same compound?
A: Its growth is 59.4%.

Q: And the growth (SN12C renal)?
A: The growth was 67.1%.

Q: What about the growth (UO-31 renal) of the same compound?
A: The growth was 47.2%.

Q: What about the growth (TK-10 renal) of the same compound?
A: The growth was 117%.

Q: What about the growth (ACHN renal) of the same compound?
A: The growth was 84.2%.

Q: And the growth (CAKI-1 renal)?
A: Its growth is 65.7%.

Q: And the growth (A498 renal)?
A: The growth was 51.1%.

Q: What about the growth (CCRF-CEM leukemia) of the same compound?
A: Its growth is 4% (active).

Q: What about the growth (MOLT-4 leukemia) of the same compound?
A: The growth was 12.3%.

Q: How did the growth (HT29 colon) turn out when `C[N+]1=C(/C=C/c2ccccc2Cl)C(C)(C)c2ccccc21` was run?
A: The growth was 91.4%.

Q: What about the growth (SNB-75 CNS) of the same compound?
A: Its growth is 95.5%.

Q: What about the growth (SNB-19 CNS) of the same compound?
A: The growth was 107%.

Q: And the growth (U251 CNS)?
A: The growth was 84.2%.

Q: What about the growth (PC-3 prostate) of the same compound?
A: The growth was 83.5%.

Q: What about the growth (SK-MEL-5 melanoma) of the same compound?
A: Its growth is 92.2%.

Q: What about the growth (UACC-62 melanoma) of the same compound?
A: Its growth is 91.9%.

Q: What about the growth (LOX IMVI melanoma) of the same compound?
A: The growth was 85.5%.

Q: And the growth (SK-MEL-28 melanoma)?
A: The growth was 103%.

Q: What about the growth (SK-MEL-2 melanoma) of the same compound?
A: Its growth is 109%.

Q: What about the growth (EKVX NSCLC) of the same compound?
A: Its growth is 96.9%.

Q: What about the growth (SN12C renal) of the same compound?
A: The growth was 103%.

Q: And the growth (UO-31 renal)?
A: The growth was 71.5%.

Q: And the growth (TK-10 renal)?
A: Its growth is 114%.

Q: And the growth (ACHN renal)?
A: Its growth is 110%.

Q: What about the growth (CAKI-1 renal) of the same compound?
A: Its growth is 89%.

Q: What about the growth (A498 renal) of the same compound?
A: Its growth is 87.1%.

Q: What about the growth (CCRF-CEM leukemia) of the same compound?
A: Its growth is 47.1%.

Q: What about the growth (MOLT-4 leukemia) of the same compound?
A: The growth was 70.3%.
